# Measured values reported in PMC7819943, “Rice protein-binding microarrays: a tool to detect cis-acting elements near promoter regions in rice”.
# Whole data set: some 35,000 sequences, median “fluorescence intensity (a.u.)” near 10,000, cut for the highest 2% near 52,000. For the sample, the highest values were picked, then their nearest neighbours and some sequences at random.
# Biological target: T1, OsWOX13 (Oryza sativa, UniProt Q5QMM3 1-267)
# T1 sequence: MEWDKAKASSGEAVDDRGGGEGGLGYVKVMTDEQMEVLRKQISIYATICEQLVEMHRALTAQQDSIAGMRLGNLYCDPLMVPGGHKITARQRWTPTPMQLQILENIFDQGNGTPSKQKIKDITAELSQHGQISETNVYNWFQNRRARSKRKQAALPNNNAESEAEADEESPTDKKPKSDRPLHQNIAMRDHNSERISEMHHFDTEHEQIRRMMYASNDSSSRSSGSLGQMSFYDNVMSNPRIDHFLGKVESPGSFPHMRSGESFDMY
# Experiment: protein-binding microarray (RPBM); PBS, 2% BSA, 51.3 ng/ul salmon testes DNA, 50 uM zinc acetate, 200 nM TF, 25 C, 1 h; high values mean tight binding
# Details: protein: recombinant; tags: N-terminal polyhistidine and DsRed monomer fusion (pET32a); label: CyDye5-dUTP incorporated in the synthesized complementary strand; 3' TTTTT single-stranded linker to array surface; dsDNA, one strand shown
# How it was run: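 Binding signal is defined as the fluorescence intensity of each feature in arbitrary units, read on an Axon 4000B scanner. Transcription factors with N-terminal polyhistidine and DsRed fusions came from E. coli BL21-CodonPlus and were purified on Ni–NTA. They were incubated at 200 nM for 1 h at 25 °C on a custom Agilent array that had been made double-stranded with Cy5-dUTP, with 50 µM zinc acetate present, and the array was washed.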
row,Sequence,binding signal
1,TTAATTAATTGCTAATTACACTAATTAATTTATTGATAGCCGGAGTCACCTAGTGCAG,65200 fluorescence intensity (a.u.)
2,GTCATAAATTGATCCATACATATCATAGTAAAGCGTGGGTCGGAGTCACCTAGTGCAG,33400 fluorescence intensity (a.u.)
3,CTGATTTGCAGTTCGTTCGTGCCTCTCACAATCAAACCCCCGGAGTCACCTAGTGCAG,14300 fluorescence intensity (a.u.)
4,AATCTTTTCTTAATTCTATAATTATCCTTAACGAATTAGTCGGAGTCACCTAGTGCAG,4150 fluorescence intensity (a.u.)
5,TAAGTTAATAGATATTTAACGTTTATAATAAGATTTGTTTCGGAGTCACCTAGTGCAG,9590 fluorescence intensity (a.u.)
6,TTTAATAATTTGTTTATAAAAGAAACTAAAGGGCACTGCTCGGAGTCACCTAGTGCAG,12200 fluorescence intensity (a.u.)
7,GTTATGATTAATTGCGCCATTAGGATATTAATTAATCTGGCGGAGTCACCTAGTGCAG,54500 fluorescence intensity (a.u.)
8,ATTATCCATTCAATCAAAACAAGCAGGACTACTAGAAAGCCGGAGTCACCTAGTGCAG,8940 fluorescence intensity (a.u.)
9,CCCTCGCCTGGGCCGATCCCCATACATCCCGCGAGCGCGACGGAGTCACCTAGTGCAG,3440 fluorescence intensity (a.u.)
10,TTCTATGATTGATTGGTCGATAGGAAGACATATAACAGCGCGGAGTCACCTAGTGCAG,65500 fluorescence intensity (a.u.)
11,ACTAATTTCATAACTCTCCTGGAAACCGTGAGATGAATCTCGGAGTCACCTAGTGCAG,6360 fluorescence intensity (a.u.)
12,TAGATTAATTTGTCATCAAAACACCCTCATATAATTAATTCGGAGTCACCTAGTGCAG,19200 fluorescence intensity (a.u.)
13,AGTGATTAATTCATTCCAAAAGACAGTAGCGACATCTATTCGGAGTCACCTAGTGCAG,20300 fluorescence intensity (a.u.)
14,CACTATAGTTACAGTGTAATTACATGCAAGTTACAGTGTACGGAGTCACCTAGTGCAG,5020 fluorescence intensity (a.u.)
15,CTGTTTGATTTAGCTTAGGATTATTAGGTGTAAGCTGAAACGGAGTCACCTAGTGCAG,3910 fluorescence intensity (a.u.)
16,AGTAATTGATTGGCCGGATGCTACCGGTAGTTACTGACTACGGAGTCACCTAGTGCAG,60500 fluorescence intensity (a.u.)
17,GATCAATTAATATGGAATTTAAAAGTTCAATTAATATGGACGGAGTCACCTAGTGCAG,8910 fluorescence intensity (a.u.)
18,TACTTTGATTTGCACACAATCAAATGTACAGTAGTACATGCGGAGTCACCTAGTGCAG,28500 fluorescence intensity (a.u.)
19,GTGTTGAATGCACTGATTTGTTCAGTGTCTGAGATTGATGCGGAGTCACCTAGTGCAG,13100 fluorescence intensity (a.u.)
20,CTTGTCTTATTTGATTGTTGCATTTACATTTATGCAATTTCGGAGTCACCTAGTGCAG,9350 fluorescence intensity (a.u.)
21,ATACTAATTATACGGTCACACCTATCCGTTGCATGATGCACGGAGTCACCTAGTGCAG,21100 fluorescence intensity (a.u.)

row,Sequence,binding signal
1,AGCCTAATTACGTCATGATTTGACAATGTAATGATACCGTCGGAGTCACCTAGTGCAG,53500 fluorescence intensity (a.u.)
2,AGTCGAGTCAACTTAATTAACTTAACTTCAACCGTCGCTACGGAGTCACCTAGTGCAG,5940 fluorescence intensity (a.u.)
3,GATCGAATTGGTAAATCAAATGTCTCTAAATTCTCTCCATCGGAGTCACCTAGTGCAG,4550 fluorescence intensity (a.u.)
4,CAAACTAATAATTTGGCTTTTGGCTTCTGCTGAAGCAAGTCGGAGTCACCTAGTGCAG,4830 fluorescence intensity (a.u.)
5,TCTAAATTGTATTTCTATATGGACTCTAGTCTCCTCTTCACGGAGTCACCTAGTGCAG,14000 fluorescence intensity (a.u.)
6,AAATTTTGATTTTAAAACTTAATTGTAAAGTTGACTTTAACGGAGTCACCTAGTGCAG,9040 fluorescence intensity (a.u.)
7,TTTAAATTGTAATCCTACTTGAACTCTTCTTTATTTTCTTCGGAGTCACCTAGTGCAG,6760 fluorescence intensity (a.u.)
8,CTCCCAAGTAAATGATTTGAAATACCCGATCTAATTATTACGGAGTCACCTAGTGCAG,3180 fluorescence intensity (a.u.)
9,AACTTATATAAGTTAAATTTAAACTTATATGTTTGTGGGGCGGAGTCACCTAGTGCAG,4170 fluorescence intensity (a.u.)
10,GCTAATTAAATTAATAATTCATCTTAGGAATCACAGCGTCCGGAGTCACCTAGTGCAG,39000 fluorescence intensity (a.u.)
11,TTTGATTTGATTCGTGTGCTCCCCGCCGCCTTCGATCCCTCGGAGTCACCTAGTGCAG,43600 fluorescence intensity (a.u.)
12,ACTTGATTGAAATCGAAGCATCTGTTTTCGCGTGTTTGAGCGGAGTCACCTAGTGCAG,59900 fluorescence intensity (a.u.)
13,TTTTATCTCACCAATCAATTTAATTTCTTTATTTATTTTCCGGAGTCACCTAGTGCAG,6870 fluorescence intensity (a.u.)
14,AAATGATTGAATCCTAGAAACTCTGACCTATACAAGTGGTCGGAGTCACCTAGTGCAG,60500 fluorescence intensity (a.u.)
15,TTCTGATTAGTTACAACTTGAGTTCACTATTGTCATGATACGGAGTCACCTAGTGCAG,37200 fluorescence intensity (a.u.)
16,CACCTGACTGATTGGATTGGTATCGATCCAAGCCTATCAGCGGAGTCACCTAGTGCAG,57100 fluorescence intensity (a.u.)
17,TCTAAATTAATCTTTAGTTCTTGACCGCAAAATATGAAGCCGGAGTCACCTAGTGCAG,14800 fluorescence intensity (a.u.)
18,TTAACATGTAATCAATTAAATACTAATTATTATAAACGTGCGGAGTCACCTAGTGCAG,53100 fluorescence intensity (a.u.)
19,ACTTGTGTGATGTTTGGATTGATGCCAAAACTTGCCAAATCGGAGTCACCTAGTGCAG,3930 fluorescence intensity (a.u.)
20,ATCATAACTCCATCAGATAATTTGTGCAGAACGGCAGAACCGGAGTCACCTAGTGCAG,5500 fluorescence intensity (a.u.)
21,AATACTTATTAATAATTAACATGTGTTAATTCATTGCTTCCGGAGTCACCTAGTGCAG,13400 fluorescence intensity (a.u.)
